# Sampled rows, rich in hits. Any-hit rate of the full collection: about 21%.
# Shiga inhibitor: blocks Shiga toxin action in Vero cells; inhibition, % at 38.7 µM; Vero cells, Shiga toxin protein synthesis inhibition reporter; actives 9.2% (n = 290,000); in the data active = inhibition mostly above about 28%, no sharp cut-off; inactive = mostly below about 43%; note: 0% is about no effect
# Pf growth 96h: P. falciparum growth inhibition at 96 hour, primary screen for plastid delayed-death inhibitors | P. falciparum luciferase reporter growth, 96 h | Potency, µM (highest dose often 28.7 µM), for inactives: at the top dose activity change, negative = inhibition, actives largely listed as inhibitors | actives 6.9% (n = 320,000) | AID 504834; note: potency is the fitted concentration of half-maximal effect; % is set by controls: 0 for no effect and ±100 for the full control effect
#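 Erythrocytes infected with luciferase-expressing P. falciparum were dispensed at 2% hematocrit and 0.05% parasitemia (final), then incubated with compounds 96 hours at 37 C in 5% CO2. Luminescence after detection reagent addition reported growth.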
# CHX counter: counter-screen hit for Shiga toxin inhibitors, cycloheximide; cell reporter, cycloheximide protein synthesis inhibition counterscreen; max response, %; actives 12% (n = 300,000); in the data active = max response mostly above about 13%, no sharp cut-off; inactive = mostly below about 14%; note: read at 38.3 µM for the half of the compounds with a filed dose; 0% is about no effect
# NS1 inh: influenza NS1 inhibition; Potency, µM (doses to about 46.1 µM), for inactives: at the top dose activity, positive = more growth; actives 0.4% (n = 270,000); calls by dose curve; note: potency is the fitted concentration of half-maximal effect; actives are rising curves; nearly all actives have a fitted effect of over 50% in size
#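 Growth recovery, yeast-based: influenza A NS1 expressed in S. cerevisiae causes slow growth, and suppressors are detected by OD600. The parent strain without NS1 is used as positive control.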
# Pf growth 48h: inhibits P. falciparum growth in the first generation, 48 h; P. falciparum luciferase growth in erythrocytes, 48 h; Potency, µM (titrated, usually from 28.7 µM), inactives show top-dose activity change, negative = inhibition, hits mostly inhibitors; actives 5.9% (n = 310,000); AID 504832; note: potency is the fitted concentration of half-maximal effect; % is set by controls: 0 for no effect and ±100 for the full control effect
#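 First compound was added to culture medium, then infected red cells at 0.1% parasitemia and 2% hematocrit (final). After incubation at 37 C under 5% CO2, luciferase detection reagent was dispensed and light output recorded.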
# Active calls of the source: *; ? = inconclusive; . = no result given; [ ] = dose if it differs, or a comment. Unless noted, calls come from the whole dose curve; as a rule, active = well fitted inhibition curve with a large enough effect; inconclusive = small, poorly fitted or top-dose-only effect, or another doubt; inactive = no such curve, though single readings can be large or run the other way.
SMILES,Shiga inhibitor,Pf growth 96h,CHX counter,NS1 inh,Pf growth 48h
Cn1nnnc1SCCNCc1ccccc1OCc1ccc(Cl)cc1,-8,12µM*,-5,14%,?
COc1ccc(CC(=O)NC(C)c2nnc(SCCC(=O)Nc3ccccc3)n2C)cc1 (configuration not stated),13,?,-2,.,-11%
COC(=O)C1=C(C)N(CCc2cc(OC)c(OC)c(OC)c2)C(=O)N[C@H]1c1ccc(Br)cc1,-8,10µM*,-4,-1%,13µM*
COC(=O)C1=C[C@@H](C(=O)OC)[C@@H]2C3=C(C(=O)[C@]2(C)NC(=O)c2ccccc2)[C@H](C)[C@@H]2C(=O)NC(=O)[C@@H]2[C@@H]3C1,-10,.,-5,.,.
O=C(Cc1cccs1)Nc1ccc(Cl)c(S(=O)(=O)N2CCOCC2)c1,.,?,.,.,10µM*
Cc1ccc(Cn2cccc(-c3nc4ccccc4s3)c2=O)cc1,70*,77%,43*,4%,32%
CN(C)Cc1ccccc1Sc1ccccc1Br,-2,?,-4,-14%,-5%
COc1ccc(NS(=O)(=O)c2cc(NC(=O)c3cccs3)ccc2N2CCOCC2)cc1,-6,?,-3,.,?
CC(C)c1ccc(C2C3=C(CC(C)(C)CC3=O)NC3=C2C(=O)c2ccccc23)cc1 (configuration not stated),-19,6.6µM*,-1,?,9.3µM*
CCOC(=O)[C@H]1[C@H]2COc3ccc(OC)cc3[C@H]2N2C(=O)CNC(=O)[C@@]12C,.,0%,.,.,22%
Cc1ccc(C)c(Cn2nnc3c(=O)[nH]c(C(=O)NCc4ccco4)nc32)c1,-21,?,-3,-11%,-10%
COc1ccccc1Nc1ccc([N+](=O)[O-])cn1,15,42%,21*,-4%,105%
COCc1ccc(CN2CCc3c([nH]c4ccccc34)C2C(C)(C)C)o1 (configuration not stated),39,-29%[5.75 µM],21*,3%,86%
CCCc1cc(=O)[nH]c(SCC(=O)Nc2ccc(OC(F)F)cc2)n1,-13,5%,-8,2%,5%
Cc1ccc(CN2CCc3c(OCC(=O)Nc4cccc(C)c4C)cccc3C2=O)cc1,-5,?,1,19%,?
O=C(NC1=NCCS1)c1cc2ccccc2o1,17,76%,18*,-48%,202%
COc1cc(OC)cc(C(=O)Nc2ccc(-n3cnnn3)c(C)c2)c1,30*,-11%[5.75 µM],22*,-7%,106%
CC(=O)Nc1nc(C)c(Oc2cccc(C(F)(F)F)c2)c(=O)[nH]1,10,?,-1,-1%,?
COc1cc(NC(=S)NC(=O)CC(C)C)ccc1NC(=O)c1cc2ccccc2o1,-9,16%,-5,-2%,13%
N/C(=N\OC(=O)c1ccc([N+](=O)[O-])cc1)c1ccc(Br)cc1,.,6%,1,5%,23%
Cc1cc(C)n(C(=O)c2ccc(C)c(Br)c2)n1,14,32%,-1,1%,1%
COc1nc(C)ccc1-c1noc(-c2ccncc2)n1,25,7%,23*,0%,212%
Cc1cnc(C(=O)OCC(=O)N2CCN(S(=O)(=O)c3ccc(Cl)cc3)CC2)cn1,.,8%,.,.,37%
COc1ccc(CNC(=O)C(OC(C)=O)c2ccccn2)cc1 (configuration not stated),-12,15µM*,8,-11%,29%
Cc1cc([N+](=O)[O-])nn1CC(=O)N1CCN(Cc2ccccc2)CC1,9,10µM*,-7,.,?
SMILES,Shiga inhibitor,Pf growth 96h,CHX counter,NS1 inh,Pf growth 48h
Cc1cc(C)n(C(=O)c2ccc(Cl)c(F)c2F)n1,-1,9.3µM*,-1,0%,1%
CC(=O)Nc1ccc(NC(=O)N2CCCCC2)cc1,13,-76%,6,?,30%
O=C(c1ccc2c(=O)n3c(nc2c1)CCCCC3)N1CCN(c2ccccc2)CC1,-9,-2%,0,-6%,-9%
CCc1cc(C(=O)Cc2nc3ccccc3s2)c(O)cc1OCC(=O)O,-2,88%,-2,?,66%
O=C(c1ccccc1)c1coc2ccc(O)c(Cl)c12,118*,-7%,67*,-148%,-24%
Cc1cccc(C(=O)Nc2cccc3cccnc23)c1,70*,180%,45*,-65%,97%
CCOC(=O)CC1C(=O)NC2CCCCC2N1C(=O)Nc1ccc(Cl)cc1 (configuration not stated),20,.,28*,-39%,-1%
O=C(OCCN1C(=O)CCC1=O)c1ccc(S(=O)(=O)N2CCCCC2)cc1,-25,1%,-7,7%,19%
